Assay in all cases: NCI-60 one-dose screen, 48 h (100 = growth as untreated, 0 = no growth, -100 = all killed)
Settings in all cases: 10 µM unless noted

For test [1], the system named is HCT-15 colon.
In test [2] the test system is HT29 colon.
Test [3] concerns SNB-75 CNS.
The test system of test [4] is SNB-19 CNS.
For test [5], the system named is U251 CNS.
Test [6] deals with PC-3 prostate.
Test [7] relates to SK-MEL-5 melanoma.
The subject of test [8] is UACC-62 melanoma.
Test [9] relates to LOX IMVI melanoma.
The subject of test [10] is SK-MEL-28 melanoma.
In test [11] the test system is SK-MEL-2 melanoma.
Test [12] deals with EKVX NSCLC.
For test [13], the system named is SN12C renal.
Test [14] deals with UO-31 renal.
The test system of test [15] is TK-10 renal.
Test [16] has as its system ACHN renal.
Test [17] deals with CAKI-1 renal.
Test [18] concerns A498 renal.
Test [19] has as its system CCRF-CEM leukemia.
The subject of test [20] is MOLT-4 leukemia.

The text below walks through data of PubChem BioAssay (NCI).

Compounds without any hit were thinned out: in the full panel of roughly 83,000, 20% have a hit.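 Percent growth is the endpoint: 0 to 100 indicates growth inhibition (40 means 60% inhibition), 0 means no net growth, and negative values indicate cell death.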 Values without a mark were called inactive. The source made the active and inactive calls. How the source made its calls: active means growth percent below 10; inactive means the rest.

As to `COc1ccc(Cl)cc1NC(N)=S`, the growth in test [1] is 103%; in test [2], 98.7%; in test [3] it was 86.6%; in test [4] it was 111%; in test [5], 97.7%; in test [6], 93%. Further, the growth in test [7] was 104%; in test [8], 102%; in test [9], 96.7%; in test [10] it was 108%; in test [11], 107%; in [12] it was 105%. Also, the growth in test [13] was 105%; in test [14], 97%; in test [15], 89.5%; in test [16] it was 110%; in [17] it was 97.3%; in test [18], 95.9%. The values for the growth in test [19] and in test [20] were 105% and 99.7%, respectively.
On to `CCN(CC)S(=O)(=O)c1ccc2[nH]c(=O)cc(C(=O)Nc3ccc(OC)cc3OC)c2c1`, for which the growth is 106% in test [1]; 126% in [2]; 110% in test [3]; 104% in [4]; 108% in test [5]; 105% in test [6]. For the same molecule, the growth is 111% in [7]; 103% in test [8]; 106% in test [9]; 123% in [10]; 88.8% in [11]; 166% in [12]. Besides, the growth is 108% in test [13]; 108% in test [14]; 115% in test [15]; 103% in test [16]; 120% in [17]; 146% in test [18]. For the same molecule, the growth was 92.6% in [19] and 99.7% in test [20].
On to `COc1cc(Br)c(OC)cc1Br`, for which the growth in [1] was 103%; in [2], 96.4%; in test [3], 90.4%; in [4] it was 108%; in test [5], 98.9%; in test [6], 91.2%. The growth in test [7] was 98.4%; in [8] it was 94.8%; in test [9], 90%; in test [10], 105%; in [11], 101%; in [12] it was 76%. Besides, the growth in test [13] was 110%; in test [14], 60.4%; in test [15], 140%; in test [16], 92.4%; in test [17], 85.2%; in [18], 88.7%. For the same molecule, the growth is 116% in [19] and 98.3% in test [20].
In the case of `CC(=O)c1cc(C(=O)c2ccc3c(c2)Sc2ccccc2N3)c2cc(C)ccn12`, the growth in test [1] is 8.38% (active); in test [2] it was -57% (active); in test [3], 9.11% (active); in test [4], 31.6%; in test [5], 11.3%; in [6], 18%. Also, the growth in test [7] is -26.6% (active); in test [8], 30.2%; in [9], 17%; in test [10] it was 56.1%; in [11], 35.8%; in [12], 31.1%. The growth was 23.1% in test [13]; 28.4% in test [14]; -25.7% (active) in test [15]; 22.9% in [16]; 19% in test [17]; -16.4% (active) in test [18]. Moreover, the growth in test [19] is 11.1%; in test [20] it was 13.1%.
For the molecule `Nc1nn2cc(-c3ccc(Cl)s3)nc2c2ccccc12`, the growth was 87.5% in test [1]; 92% in [2]; 81.6% in test [3]; 93% in test [4]; 94.7% in test [5]; 83.8% in [6]. Moreover, the growth in test [7] was 84%; in [8], 81.6%; in test [9] it was 82.2%; in test [10], 94.2%; in test [11] it was 49.9%; in test [12], 86.7%. Also, the growth in [13] was 91.9%; in test [14], 67.1%; in test [15], 113%; in test [16], 79.6%; in test [17], 74.6%; in test [18], 59.5%. The growth is 76.8% in test [19] and 44.4% in test [20].
In the case of `Cc1cc(Cl)ccc1OC(C)C(=O)Nc1nnc(C2CC2)s1` (stereo not given), the growth is 119% in test [1]; 66.4% in [2]; 104% in test [3]; 95.6% in test [4]; 101% in test [5]; 99.2% in test [6]. In addition, the growth in test [7] was 74%; in test [8], 85.5%; in test [9] it was 95.4%; in [10] it was 120%; in [11] it was 36.3%; in test [12] it was 98.6%. Also, the growth in test [13] is 96.4%; in test [14] it was 40.1%; in test [15], 104%; in test [16], 109%; in test [17], 103%; in [18] it was 95.2%. Also, the values for the growth in test [19] and in [20] were 95.9% and 108%, respectively.
For `C/C1=C\CCC2(C)OC2CC2CCC(C)(O)C(CC1)C2(C)C` (stereo not given), the growth in test [1] is 89.4%; in [2], 107%; in test [3], 108%; in test [4], 87.7%; in [5], 91%; in [6], 85.2%. Also, the growth is 84.8% in test [7]; 88% in test [8]; 101% in [9]; 119% in [10]; 106% in test [11]; 81.1% in test [12]. Besides, the growth in test [13] is 101%; in test [14], 99.2%; in [15], 97%; in test [16], 92.5%; in test [17], 87.7%; in test [18] it was 106%. Besides, the growth in [19] is 84.1%; in test [20], 97.9%.
Turning to `COc1ccc(N=C2NN=C(c3ccc(F)cc3)CS2)cc1OC`, the growth in [1] is 96.5%; in [2], 100%; in test [3], 123%; in test [4], 94.3%; in [5], 87.4%; in test [6], 93.2%. Further, the growth was 86.8% in test [7]; 86.6% in test [8]; 85.5% in test [9]; 114% in test [10]; 66.4% in test [11]; 99% in test [12]. The growth is 98.1% in test [13]; 44.2% in test [14]; 89.8% in test [15]; 93.7% in [16]; 84.9% in test [17]; 86.1% in test [18]. Also, the growth in [19] was 81.8%; in [20], 73.4%.
Regarding `COc1cc(C2C3=C(COC3=O)Nc3c2ccc2c3CCCC2)cc2c1OCO2` (stereo not given), the growth in [1] is 11.2%; in [2] it was -3.84% (active); in test [3], 34.3%; in test [4], 36.1%; in test [5] it was 23.1%; in [6] it was 31.7%. In addition, the growth in test [7] was -18.8% (active); in test [8], 36.4%; in [9], 27.7%; in test [10], 70.1%; in test [11], 18.6%; in test [12], 47.9%. Moreover, the growth in test [13] was 28%; in [14] it was 47.7%; in test [15] it was 65.9%; in test [16], 29.2%; in test [17] it was 33.2%; in test [18] it was 8.51% (active). Also, the values for the growth in [19] and in [20] were 14.6% and 18.3%, respectively.
For `O=C(c1c[nH]c2ccccc12)C(Sc1nc2ccccc2c(=O)[nH]1)c1ccccc1` (stereo not given), the growth in [1] is 104%; in test [2] it was 71.3%; in test [3], 90.6%; in test [4], 102%; in [5] it was 101%; in test [6], 94.1%. In addition, the growth in test [7] was 99.8%; in test [8] it was 102%; in test [9] it was 95.3%; in [10], 117%; in test [11], 72.2%; in test [12], 91.2%. Moreover, the growth in test [13] was 98.5%; in test [14], 81.8%; in test [15], 97.6%; in [16], 97.9%; in test [17] it was 108%; in test [18] it was 106%. The growth in [19] and in test [20] was 99.8% in each case.
As for `CC/C=C\C[C@H](O)C/C=C1/C(=O)C(Cl)=C[C@@H]1C/C=C\CCCC(=O)O`, the growth is 16.2% in test [1]; 18.7% in test [2]; 71.7% in test [3]; 74.7% in test [4]; 17.5% in [5]; 43.7% in test [6]. Also, the growth in [7] was 69.1%; in test [8] it was 1.46% (active); in [9], 4.09% (active); in [10], 43.7%; in [11], 54%; in [12] it was 63.9%. Besides, the growth in [13] is 22.8%; in test [14], 64.2%; in [15] it was 78.9%; in test [16], 45.3%; in test [17], 79.1%; in [18], 134%. The growth in test [19] is 2.58% (active); in [20] it was 40.5%.
Consider `CCOP(=O)(CCN1CCN(CCCCCOc2cc3c(cc2OC)C(=O)N2CCC[C@H]2C=N3)CC1)OCC`, for which the growth was 104% in [1]; 80.4% in [2]; 65.5% in test [3]; 91.5% in [4]; 30.1% in test [5]; 76.2% in test [6]. The growth in [7] was 83.9%; in test [8] it was 94.6%; in test [9], 22%; in test [10] it was 120%; in test [11] it was 33.6%; in [12], 98.2%. Moreover, the growth was 79% in [13]; 28.3% in test [14]; 148% in test [15]; 99.9% in [16]; 57.3% in [17]; 89.2% in [18]. For the same molecule, the growth in test [19] is 11%; in test [20] it was 19.9%.
On to `COC(=O)CCCCCN=Cc1c(O)c(O)c(C(C)C)c2cc(C)c(-c3c(C)cc4c(C(C)C)c(O)c(O)c(C=NCCCCCC(=O)OC)c4c3O)c(O)c12`, for which the growth in test [1] is 17.2%; in [2], 4.21% (active); in test [3], 46.9%; in [4] it was 20.6%; in test [5], 3.85% (active); in test [6] it was 14%. The growth in [7] is 32.3%; in test [8] it was 25%; in test [9], 13.7%; in [10], 33%; in test [11] it was 10.4%; in test [12], 21.7%. The growth in [13] was 19.8%; in test [14], 19.5%; in [15] it was 3.95% (active); in [16] it was 15.5%; in test [17] it was 55.6%; in test [18] it was 35.1%. Further, the figures for the growth in test [19] and in test [20] were 18.1% and 13.6%, respectively.
